This is an account of results in publication PMC7862700, “An all-to-all approach to the identification of sequence-specific readers for epigenetic DNA modifications on cytosine”.

Test in all cases: DAPPL (digital affinity profiling via proximity ligation, sequencing); 10 mM Tris-HCl pH 7.5, 50 mM NaCl, 1 mM DTT, 4% glycerol, room temperature, 30 min; GST-TFs on glutathione beads, 16-mer random dsDNA library, 0.1% formaldehyde crosslink after washing; high values mean tight binding
The target in one assay is T1, FLI1 (Homo sapiens, UniProt Q01543 1-452).
T1 sequence: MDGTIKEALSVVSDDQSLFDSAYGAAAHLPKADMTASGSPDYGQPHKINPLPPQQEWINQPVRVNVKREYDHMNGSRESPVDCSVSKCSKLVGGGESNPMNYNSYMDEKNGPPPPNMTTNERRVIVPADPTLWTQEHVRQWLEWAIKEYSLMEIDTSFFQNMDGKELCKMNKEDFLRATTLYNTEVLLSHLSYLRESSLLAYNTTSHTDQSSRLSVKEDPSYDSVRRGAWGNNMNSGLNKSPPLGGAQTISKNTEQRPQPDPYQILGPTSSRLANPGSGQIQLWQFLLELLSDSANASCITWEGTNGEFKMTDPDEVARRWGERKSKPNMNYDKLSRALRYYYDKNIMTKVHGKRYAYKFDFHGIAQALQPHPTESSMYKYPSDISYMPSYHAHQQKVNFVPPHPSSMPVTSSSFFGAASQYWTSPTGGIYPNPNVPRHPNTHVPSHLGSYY
As to conditions: protein: recombinant; tags: N-terminal GST; dsDNA, one strand shown. In a few lines: (§1)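 Binding signal is each hexamer's read frequency for a factor divided by its frequency in the tag-only sample. The factors were GST-fused human transcription factors from yeast, captured on glutathione beads, DNA-barcoded and pooled with that sample. Pools were incubated with 200 nmole of a random double-stranded 16-mer DNA library in Tris/NaCl/DTT/glycerol buffer at room temperature for 30 min, then washed, crosslinked with 0.1% formaldehyde, proximity-ligated with BsaI/T4 ligase (1 h, 37 °C), PCR-amplified and sequenced on an Illumina NextSeq500.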

For another assay, the target named is T2, ELK1 (Homo sapiens, UniProt P19419 1-428).
T2 sequence: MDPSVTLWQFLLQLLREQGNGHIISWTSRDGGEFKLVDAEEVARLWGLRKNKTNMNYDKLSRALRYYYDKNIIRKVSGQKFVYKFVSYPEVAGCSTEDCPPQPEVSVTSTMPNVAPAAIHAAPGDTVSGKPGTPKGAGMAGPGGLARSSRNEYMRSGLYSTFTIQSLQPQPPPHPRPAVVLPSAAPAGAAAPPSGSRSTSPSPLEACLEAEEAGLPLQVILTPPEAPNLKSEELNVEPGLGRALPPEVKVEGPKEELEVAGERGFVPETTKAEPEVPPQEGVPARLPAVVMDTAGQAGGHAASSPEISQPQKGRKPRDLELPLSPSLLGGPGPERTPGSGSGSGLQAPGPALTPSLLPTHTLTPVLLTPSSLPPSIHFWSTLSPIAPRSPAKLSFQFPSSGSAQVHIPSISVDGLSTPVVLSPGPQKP
As to conditions: protein: recombinant; tags: N-terminal GST; dsDNA, one strand shown. The method in brief:
as §1

In a further assay the target is T3, GABPA (Homo sapiens, UniProt Q06546 1-454).
T3 sequence: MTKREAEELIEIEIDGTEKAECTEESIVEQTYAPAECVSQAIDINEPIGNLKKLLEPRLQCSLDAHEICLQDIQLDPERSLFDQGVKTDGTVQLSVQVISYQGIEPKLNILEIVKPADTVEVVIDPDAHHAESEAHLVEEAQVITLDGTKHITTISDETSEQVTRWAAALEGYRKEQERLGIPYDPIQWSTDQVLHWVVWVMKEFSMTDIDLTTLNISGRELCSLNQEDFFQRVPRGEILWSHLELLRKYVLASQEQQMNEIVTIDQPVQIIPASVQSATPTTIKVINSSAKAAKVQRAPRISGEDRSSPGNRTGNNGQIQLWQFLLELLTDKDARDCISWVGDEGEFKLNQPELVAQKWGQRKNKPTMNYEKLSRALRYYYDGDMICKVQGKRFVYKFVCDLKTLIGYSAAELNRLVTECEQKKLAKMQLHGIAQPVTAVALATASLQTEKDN
As to conditions: protein: recombinant; tags: N-terminal GST; dsDNA, one strand shown. In a few lines: as §1

The next assay concerns the target T4, ERG (Homo sapiens, UniProt P11308 1-479).
T4 sequence: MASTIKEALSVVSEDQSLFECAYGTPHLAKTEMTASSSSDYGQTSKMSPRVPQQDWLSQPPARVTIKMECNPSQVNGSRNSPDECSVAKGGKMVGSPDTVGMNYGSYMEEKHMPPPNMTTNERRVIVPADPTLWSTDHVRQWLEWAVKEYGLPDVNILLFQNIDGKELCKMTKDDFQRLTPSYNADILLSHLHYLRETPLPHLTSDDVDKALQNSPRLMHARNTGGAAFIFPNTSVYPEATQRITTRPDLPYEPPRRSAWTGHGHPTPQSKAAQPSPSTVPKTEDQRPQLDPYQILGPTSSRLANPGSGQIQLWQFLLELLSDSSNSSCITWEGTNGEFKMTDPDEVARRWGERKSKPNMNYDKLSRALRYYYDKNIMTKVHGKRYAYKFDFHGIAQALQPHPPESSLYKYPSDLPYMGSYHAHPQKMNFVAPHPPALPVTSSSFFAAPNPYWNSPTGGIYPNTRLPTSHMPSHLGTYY
The settings on record: protein: recombinant; tags: N-terminal GST; dsDNA, one strand shown. In a few lines:
as §1

The target of another assay is ELF1 (Homo sapiens, UniProt P32519 1-619). As to conditions: protein: recombinant; tags: N-terminal GST; dsDNA, one strand shown. The method in brief: as §1
The target in the next assay is T5, EHF (Homo sapiens, UniProt Q9NZC4 1-300).
T5 sequence: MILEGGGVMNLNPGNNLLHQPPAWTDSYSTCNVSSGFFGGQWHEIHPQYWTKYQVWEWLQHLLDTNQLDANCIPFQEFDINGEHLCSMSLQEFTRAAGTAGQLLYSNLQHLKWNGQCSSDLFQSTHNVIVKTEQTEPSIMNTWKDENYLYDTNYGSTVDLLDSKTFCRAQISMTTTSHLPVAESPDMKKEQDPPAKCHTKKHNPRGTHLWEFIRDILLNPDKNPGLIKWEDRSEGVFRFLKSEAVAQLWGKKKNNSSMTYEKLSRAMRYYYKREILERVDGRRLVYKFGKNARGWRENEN
As to conditions: protein: recombinant; tags: N-terminal GST; dsDNA, one strand shown. The method in brief:
as §1

The target of the next assay is SPI1 (Homo sapiens, UniProt P17947 1-270). As to conditions: protein: recombinant; tags: N-terminal GST; dsDNA, one strand shown. In a few lines: as §1
A further assay concerns the target SPIB (Homo sapiens, UniProt Q01892 1-262). As to conditions: protein: recombinant; tags: N-terminal GST; dsDNA, one strand shown. The method in brief:
as §1

The target in a further assay is T6, ELK3 (Homo sapiens, UniProt P41970 1-407).
T6 sequence: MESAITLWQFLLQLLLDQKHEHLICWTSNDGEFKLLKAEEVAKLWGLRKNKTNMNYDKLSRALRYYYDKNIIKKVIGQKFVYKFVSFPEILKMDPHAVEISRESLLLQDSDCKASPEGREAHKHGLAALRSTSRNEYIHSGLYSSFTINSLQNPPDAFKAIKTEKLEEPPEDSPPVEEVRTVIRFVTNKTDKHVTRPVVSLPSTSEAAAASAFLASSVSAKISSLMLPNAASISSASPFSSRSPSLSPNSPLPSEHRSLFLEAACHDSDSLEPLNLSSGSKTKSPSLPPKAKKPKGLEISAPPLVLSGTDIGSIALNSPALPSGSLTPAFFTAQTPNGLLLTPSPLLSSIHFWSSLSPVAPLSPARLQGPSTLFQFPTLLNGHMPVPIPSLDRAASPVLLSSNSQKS
As to conditions: protein: recombinant; tags: N-terminal GST; dsDNA, one strand shown. The method in brief: as §1

Another assay deals with T7, FEV (Homo sapiens, UniProt Q99581 1-238).
T7 sequence: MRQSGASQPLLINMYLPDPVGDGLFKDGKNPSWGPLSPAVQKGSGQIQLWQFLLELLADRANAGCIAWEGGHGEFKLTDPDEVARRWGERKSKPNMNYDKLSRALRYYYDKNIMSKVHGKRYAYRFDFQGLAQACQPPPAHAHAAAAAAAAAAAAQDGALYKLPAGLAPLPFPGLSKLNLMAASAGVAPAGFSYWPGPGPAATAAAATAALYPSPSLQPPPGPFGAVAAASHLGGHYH
The settings on record: protein: recombinant; tags: N-terminal GST; dsDNA, one strand shown. In a few lines: as §1

Another assay concerns the target ETV5 (Homo sapiens, UniProt P41161 1-510). The settings on record: protein: recombinant; tags: N-terminal GST; dsDNA, one strand shown. In a few lines:
as §1

For a further assay, the target named is HSF1 (Homo sapiens, UniProt Q00613 1-529). As to conditions: protein: recombinant; tags: N-terminal GST; chain copies: 3; dsDNA, one strand shown. In a few lines:
as §1

For the next assay, the target named is T8, SPIC (Homo sapiens, UniProt Q8N5J4 1-248).
T8 sequence: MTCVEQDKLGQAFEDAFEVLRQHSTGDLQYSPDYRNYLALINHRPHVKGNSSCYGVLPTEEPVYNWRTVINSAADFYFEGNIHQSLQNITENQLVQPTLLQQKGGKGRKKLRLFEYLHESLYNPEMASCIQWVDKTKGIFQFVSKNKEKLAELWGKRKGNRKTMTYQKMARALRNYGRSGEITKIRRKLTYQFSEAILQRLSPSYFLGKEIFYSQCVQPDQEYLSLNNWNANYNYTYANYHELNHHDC
The settings on record: protein: recombinant; tags: N-terminal GST; dsDNA, one strand shown. The method in brief: as §1

The target of the next assay is ELF4 (Homo sapiens, UniProt Q99607 1-663). As to conditions: protein: recombinant; tags: N-terminal GST; dsDNA, one strand shown. The method in brief:
as §1

A further assay deals with T9, ELK4 (Homo sapiens, UniProt P28324-2 1-405).
T9 sequence: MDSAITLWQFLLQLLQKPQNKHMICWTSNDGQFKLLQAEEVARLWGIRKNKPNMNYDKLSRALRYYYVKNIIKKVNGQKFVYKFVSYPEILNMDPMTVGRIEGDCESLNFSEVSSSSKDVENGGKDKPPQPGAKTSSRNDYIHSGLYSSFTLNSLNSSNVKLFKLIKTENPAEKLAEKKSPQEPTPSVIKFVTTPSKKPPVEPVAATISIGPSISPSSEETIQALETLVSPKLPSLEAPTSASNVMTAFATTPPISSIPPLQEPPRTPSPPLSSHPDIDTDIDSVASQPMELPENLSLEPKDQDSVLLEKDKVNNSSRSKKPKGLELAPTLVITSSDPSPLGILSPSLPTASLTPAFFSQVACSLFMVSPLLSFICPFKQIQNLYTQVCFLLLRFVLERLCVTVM
The settings on record: protein: recombinant; tags: N-terminal GST; dsDNA, one strand shown. In a few lines:
as §1

Another assay deals with T10, ETV2 (Homo sapiens, UniProt O00321 1-342).
T10 sequence: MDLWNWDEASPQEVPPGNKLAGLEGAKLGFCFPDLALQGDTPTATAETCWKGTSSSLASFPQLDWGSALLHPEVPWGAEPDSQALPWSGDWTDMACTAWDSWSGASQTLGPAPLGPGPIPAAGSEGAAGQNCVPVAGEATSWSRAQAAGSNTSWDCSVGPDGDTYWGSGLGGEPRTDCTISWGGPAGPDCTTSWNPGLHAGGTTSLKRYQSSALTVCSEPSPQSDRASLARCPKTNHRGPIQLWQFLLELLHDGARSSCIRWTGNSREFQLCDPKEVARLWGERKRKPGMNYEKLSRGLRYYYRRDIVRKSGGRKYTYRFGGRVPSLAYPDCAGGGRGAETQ
The settings on record: protein: recombinant; tags: N-terminal GST; dsDNA, one strand shown. In a few lines: as §1

In a further assay the target is T11, ELF3 (Homo sapiens, UniProt P78545 1-371).
T11 sequence: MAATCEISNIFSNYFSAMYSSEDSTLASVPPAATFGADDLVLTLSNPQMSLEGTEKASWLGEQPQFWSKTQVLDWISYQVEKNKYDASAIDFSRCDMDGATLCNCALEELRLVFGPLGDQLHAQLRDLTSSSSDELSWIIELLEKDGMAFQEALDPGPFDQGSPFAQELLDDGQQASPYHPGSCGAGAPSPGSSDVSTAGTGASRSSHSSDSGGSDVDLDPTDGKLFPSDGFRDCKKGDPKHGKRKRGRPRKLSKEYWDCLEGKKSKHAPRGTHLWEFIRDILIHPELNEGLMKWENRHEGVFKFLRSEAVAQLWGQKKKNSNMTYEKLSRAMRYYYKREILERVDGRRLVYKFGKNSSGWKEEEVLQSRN
As to conditions: protein: recombinant; tags: N-terminal GST; dsDNA, one strand shown. The method in brief:
as §1

The target in another assay is CRX (Homo sapiens, UniProt O43186 1-299). The settings on record: protein: recombinant; tags: N-terminal GST; dsDNA, one strand shown. In a few lines: as §1
The next assay has as its target ETV1 (Homo sapiens, UniProt P50549 1-477). The settings on record: protein: recombinant; tags: N-terminal GST; dsDNA, one strand shown. In a few lines: as §1

Chain of ETV5 (P41161 whole entry): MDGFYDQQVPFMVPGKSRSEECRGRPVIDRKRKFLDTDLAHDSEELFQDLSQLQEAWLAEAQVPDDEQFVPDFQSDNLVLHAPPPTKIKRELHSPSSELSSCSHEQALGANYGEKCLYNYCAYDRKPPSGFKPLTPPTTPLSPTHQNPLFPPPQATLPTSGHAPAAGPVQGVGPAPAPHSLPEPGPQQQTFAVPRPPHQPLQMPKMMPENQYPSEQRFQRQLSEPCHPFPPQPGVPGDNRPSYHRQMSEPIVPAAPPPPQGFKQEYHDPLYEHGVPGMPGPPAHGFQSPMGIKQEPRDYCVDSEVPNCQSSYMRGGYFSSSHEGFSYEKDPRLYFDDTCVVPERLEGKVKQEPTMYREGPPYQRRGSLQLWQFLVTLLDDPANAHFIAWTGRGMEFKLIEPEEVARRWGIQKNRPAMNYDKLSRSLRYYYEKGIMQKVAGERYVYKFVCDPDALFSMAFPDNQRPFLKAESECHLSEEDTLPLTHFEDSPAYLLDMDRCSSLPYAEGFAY
Chain of CRX (O43186 whole entry): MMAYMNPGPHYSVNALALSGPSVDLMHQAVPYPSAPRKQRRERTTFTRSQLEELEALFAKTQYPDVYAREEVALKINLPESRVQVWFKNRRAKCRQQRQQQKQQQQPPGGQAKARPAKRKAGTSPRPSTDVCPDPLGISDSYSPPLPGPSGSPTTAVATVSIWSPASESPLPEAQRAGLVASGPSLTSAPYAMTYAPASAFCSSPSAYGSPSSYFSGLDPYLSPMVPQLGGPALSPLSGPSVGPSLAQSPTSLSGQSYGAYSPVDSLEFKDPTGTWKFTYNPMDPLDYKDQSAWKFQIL
Chain of HSF1 (Q00613 whole entry): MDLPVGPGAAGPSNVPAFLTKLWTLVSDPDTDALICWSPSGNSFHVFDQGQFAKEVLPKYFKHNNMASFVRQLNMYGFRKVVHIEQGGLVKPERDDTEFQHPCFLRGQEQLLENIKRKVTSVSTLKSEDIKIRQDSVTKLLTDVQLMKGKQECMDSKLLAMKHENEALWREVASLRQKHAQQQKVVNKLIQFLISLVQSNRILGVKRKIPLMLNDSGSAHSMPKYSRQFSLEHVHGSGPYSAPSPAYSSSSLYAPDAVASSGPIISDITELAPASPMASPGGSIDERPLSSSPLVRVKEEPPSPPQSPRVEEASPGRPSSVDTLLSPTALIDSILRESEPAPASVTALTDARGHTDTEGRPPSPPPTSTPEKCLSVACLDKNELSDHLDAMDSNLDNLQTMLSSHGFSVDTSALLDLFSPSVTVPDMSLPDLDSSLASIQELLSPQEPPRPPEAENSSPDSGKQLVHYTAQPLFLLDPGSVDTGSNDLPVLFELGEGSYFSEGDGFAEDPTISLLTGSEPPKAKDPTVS
Chain of SPIB (Q01892 whole entry): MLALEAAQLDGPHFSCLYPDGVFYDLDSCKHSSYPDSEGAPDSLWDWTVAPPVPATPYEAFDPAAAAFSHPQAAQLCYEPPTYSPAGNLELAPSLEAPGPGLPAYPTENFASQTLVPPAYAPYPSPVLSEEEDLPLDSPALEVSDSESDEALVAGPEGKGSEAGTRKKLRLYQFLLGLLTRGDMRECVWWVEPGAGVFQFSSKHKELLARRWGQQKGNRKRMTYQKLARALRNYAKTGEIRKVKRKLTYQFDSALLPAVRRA
Chain of ELF4 (Q99607 whole entry): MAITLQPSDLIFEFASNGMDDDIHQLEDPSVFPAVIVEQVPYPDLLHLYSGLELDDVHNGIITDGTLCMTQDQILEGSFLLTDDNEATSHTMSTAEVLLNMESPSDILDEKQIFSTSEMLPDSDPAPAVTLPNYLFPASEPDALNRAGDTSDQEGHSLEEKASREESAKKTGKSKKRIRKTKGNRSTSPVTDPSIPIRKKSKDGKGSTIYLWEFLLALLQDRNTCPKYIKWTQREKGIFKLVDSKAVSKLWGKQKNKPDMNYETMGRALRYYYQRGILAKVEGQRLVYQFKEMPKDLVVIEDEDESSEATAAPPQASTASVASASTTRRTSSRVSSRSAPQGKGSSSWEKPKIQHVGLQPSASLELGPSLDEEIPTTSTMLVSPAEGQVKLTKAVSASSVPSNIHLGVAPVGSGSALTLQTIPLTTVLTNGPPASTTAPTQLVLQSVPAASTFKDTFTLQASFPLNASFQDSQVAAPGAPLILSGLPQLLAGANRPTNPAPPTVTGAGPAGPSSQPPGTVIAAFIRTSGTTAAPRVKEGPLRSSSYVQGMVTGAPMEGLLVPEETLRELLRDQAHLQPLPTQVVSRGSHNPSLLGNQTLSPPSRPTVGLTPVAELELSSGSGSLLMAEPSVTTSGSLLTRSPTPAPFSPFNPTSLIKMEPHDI
Chain of ELF1 (P32519 whole entry): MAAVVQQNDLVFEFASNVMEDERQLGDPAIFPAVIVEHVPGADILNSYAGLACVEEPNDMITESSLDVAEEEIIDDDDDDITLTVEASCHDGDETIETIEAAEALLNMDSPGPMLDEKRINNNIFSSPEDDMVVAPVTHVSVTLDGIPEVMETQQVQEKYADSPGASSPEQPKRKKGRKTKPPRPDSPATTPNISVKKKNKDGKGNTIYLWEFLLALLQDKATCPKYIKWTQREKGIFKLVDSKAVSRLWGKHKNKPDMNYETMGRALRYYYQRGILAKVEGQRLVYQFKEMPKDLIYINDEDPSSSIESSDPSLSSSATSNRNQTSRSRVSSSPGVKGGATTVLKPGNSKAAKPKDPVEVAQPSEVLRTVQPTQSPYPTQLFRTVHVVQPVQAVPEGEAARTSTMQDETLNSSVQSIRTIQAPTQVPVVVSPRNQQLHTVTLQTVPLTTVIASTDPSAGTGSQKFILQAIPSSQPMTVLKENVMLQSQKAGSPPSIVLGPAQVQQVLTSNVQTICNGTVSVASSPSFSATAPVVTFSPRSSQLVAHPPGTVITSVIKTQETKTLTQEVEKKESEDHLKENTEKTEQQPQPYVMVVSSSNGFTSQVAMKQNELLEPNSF
Chain of ETV1 (P50549 whole entry): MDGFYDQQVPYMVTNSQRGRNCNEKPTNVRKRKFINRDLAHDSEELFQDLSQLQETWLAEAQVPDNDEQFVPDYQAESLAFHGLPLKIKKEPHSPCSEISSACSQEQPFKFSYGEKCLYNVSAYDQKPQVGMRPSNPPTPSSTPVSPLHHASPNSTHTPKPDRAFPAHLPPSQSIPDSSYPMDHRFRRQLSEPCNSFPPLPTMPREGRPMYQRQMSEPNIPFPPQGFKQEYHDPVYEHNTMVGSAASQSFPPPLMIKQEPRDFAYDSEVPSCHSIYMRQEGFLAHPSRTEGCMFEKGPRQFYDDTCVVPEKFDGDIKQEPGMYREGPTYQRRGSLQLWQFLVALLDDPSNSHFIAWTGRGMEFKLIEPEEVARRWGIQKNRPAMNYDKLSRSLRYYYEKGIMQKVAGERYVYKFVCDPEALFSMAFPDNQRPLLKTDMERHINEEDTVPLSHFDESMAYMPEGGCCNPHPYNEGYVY

Turning to TGTACT, the binding signal is 1.28 fold enrichment (6-mer frequency, TF over GST control) with FLI1; 1.44 fold enrichment (6-mer frequency, TF over GST control) in the assay with ELK1; 1.24 fold enrichment (6-mer frequency, TF over GST control) with GABPA; 1.24 fold enrichment (6-mer frequency, TF over GST control) with ERG; 1.35 fold enrichment (6-mer frequency, TF over GST control) in the assay with ELF1; 1.3 fold enrichment (6-mer frequency, TF over GST control) with EHF. In addition, the binding signal with SPI1 was 1.25 fold enrichment (6-mer frequency, TF over GST control); in the assay with SPIB, 1.21 fold enrichment (6-mer frequency, TF over GST control); in the assay with ELK3, 1.35 fold enrichment (6-mer frequency, TF over GST control); with FEV, 1.41 fold enrichment (6-mer frequency, TF over GST control); in the assay with ETV5, 1.34 fold enrichment (6-mer frequency, TF over GST control); with HSF1 it was 1.18 fold enrichment (6-mer frequency, TF over GST control). For the same sequence, the binding signal in the assay with SPIC was 1.18 fold enrichment (6-mer frequency, TF over GST control); with ELF4 it was 1.29 fold enrichment (6-mer frequency, TF over GST control); with ELK4, 1.2 fold enrichment (6-mer frequency, TF over GST control); in the assay with ETV2, 1.3 fold enrichment (6-mer frequency, TF over GST control); in the assay with ELF3, 1.23 fold enrichment (6-mer frequency, TF over GST control); in the assay with CRX it was 1.15 fold enrichment (6-mer frequency, TF over GST control). The binding signal with ETV1 was 1.34 fold enrichment (6-mer frequency, TF over GST control).
